Two molecules from ChEMBL document CHEMBL2218924, “A broad activity screen in support of a chemogenomic map for kinase signalling research and drug discovery” (Biochem J, 2013) can be followed below.

Experiment [1] deals with T1, Serine/threonine-protein kinase TAO2 (Homo sapiens) (UniProt Q9UL54).
T1 sequence (whole entry): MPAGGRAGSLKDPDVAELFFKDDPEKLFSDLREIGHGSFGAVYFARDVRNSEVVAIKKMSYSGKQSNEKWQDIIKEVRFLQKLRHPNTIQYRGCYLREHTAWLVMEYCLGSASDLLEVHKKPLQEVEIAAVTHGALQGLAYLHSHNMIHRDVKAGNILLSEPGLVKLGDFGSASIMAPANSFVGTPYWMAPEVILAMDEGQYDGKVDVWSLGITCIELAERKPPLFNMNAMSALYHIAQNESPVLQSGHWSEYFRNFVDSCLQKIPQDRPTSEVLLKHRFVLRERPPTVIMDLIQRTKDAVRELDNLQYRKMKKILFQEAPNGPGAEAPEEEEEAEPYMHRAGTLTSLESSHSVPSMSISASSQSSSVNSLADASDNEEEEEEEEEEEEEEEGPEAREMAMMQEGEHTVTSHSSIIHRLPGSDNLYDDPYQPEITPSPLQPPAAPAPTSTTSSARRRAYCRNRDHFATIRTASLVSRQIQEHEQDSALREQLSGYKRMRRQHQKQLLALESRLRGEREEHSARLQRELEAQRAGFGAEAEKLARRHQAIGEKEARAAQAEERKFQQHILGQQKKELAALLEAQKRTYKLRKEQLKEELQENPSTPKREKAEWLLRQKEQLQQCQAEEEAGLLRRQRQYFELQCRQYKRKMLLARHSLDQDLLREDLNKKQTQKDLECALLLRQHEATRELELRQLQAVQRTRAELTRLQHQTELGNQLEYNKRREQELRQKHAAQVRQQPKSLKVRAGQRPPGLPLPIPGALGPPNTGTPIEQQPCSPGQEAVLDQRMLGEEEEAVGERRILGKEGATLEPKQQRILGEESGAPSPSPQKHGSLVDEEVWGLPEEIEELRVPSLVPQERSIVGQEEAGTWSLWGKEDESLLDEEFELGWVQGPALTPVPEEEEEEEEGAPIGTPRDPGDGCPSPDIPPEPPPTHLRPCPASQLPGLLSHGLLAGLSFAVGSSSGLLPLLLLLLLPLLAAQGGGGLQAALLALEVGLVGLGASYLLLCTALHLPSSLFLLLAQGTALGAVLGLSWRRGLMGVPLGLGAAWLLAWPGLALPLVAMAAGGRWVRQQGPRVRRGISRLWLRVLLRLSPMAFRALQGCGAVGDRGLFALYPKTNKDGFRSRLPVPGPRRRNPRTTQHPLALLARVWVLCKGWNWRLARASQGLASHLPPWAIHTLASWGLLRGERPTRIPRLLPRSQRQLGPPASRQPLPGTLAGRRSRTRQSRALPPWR
The note with it: at 1 µM.

For experiment [2], the target named is T1, Serine/threonine-protein kinase TAO2 (Homo sapiens). The note with it: at 10 µM.
Experiment [3] addresses T2, Serine/threonine-protein kinase TAO3 (Homo sapiens) (UniProt Q9H2K8).
T2 sequence (whole entry): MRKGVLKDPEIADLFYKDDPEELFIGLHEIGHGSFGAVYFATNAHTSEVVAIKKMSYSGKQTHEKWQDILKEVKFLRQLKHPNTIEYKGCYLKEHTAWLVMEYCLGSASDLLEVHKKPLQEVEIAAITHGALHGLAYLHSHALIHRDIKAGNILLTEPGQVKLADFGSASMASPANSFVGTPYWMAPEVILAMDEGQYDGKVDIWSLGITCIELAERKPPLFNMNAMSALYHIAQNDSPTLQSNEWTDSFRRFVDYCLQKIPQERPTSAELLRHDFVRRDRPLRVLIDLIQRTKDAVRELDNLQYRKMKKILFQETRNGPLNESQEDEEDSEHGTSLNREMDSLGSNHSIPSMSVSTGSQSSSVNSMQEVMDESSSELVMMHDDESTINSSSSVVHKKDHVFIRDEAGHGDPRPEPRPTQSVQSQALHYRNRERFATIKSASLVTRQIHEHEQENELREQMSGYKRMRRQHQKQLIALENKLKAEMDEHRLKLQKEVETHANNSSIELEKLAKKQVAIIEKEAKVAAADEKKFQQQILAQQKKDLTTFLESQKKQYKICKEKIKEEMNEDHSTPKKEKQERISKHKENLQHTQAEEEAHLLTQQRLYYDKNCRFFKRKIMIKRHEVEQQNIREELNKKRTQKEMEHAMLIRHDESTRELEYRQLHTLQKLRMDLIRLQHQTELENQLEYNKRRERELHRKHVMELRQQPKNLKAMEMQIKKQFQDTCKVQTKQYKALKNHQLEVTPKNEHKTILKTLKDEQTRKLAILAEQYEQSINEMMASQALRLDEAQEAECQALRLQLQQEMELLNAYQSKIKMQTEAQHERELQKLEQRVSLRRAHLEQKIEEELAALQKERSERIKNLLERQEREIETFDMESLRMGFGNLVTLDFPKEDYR
The conditions noted are these: at 1 µM.

Experiment [4] deals with T2, Serine/threonine-protein kinase TAO3 (Homo sapiens). The note with it: at 10 µM.
For experiment [5], the target named is T3, Serine/threonine-protein kinase TBK1 (Homo sapiens) (UniProt Q9UHD2).
T3 sequence (whole entry): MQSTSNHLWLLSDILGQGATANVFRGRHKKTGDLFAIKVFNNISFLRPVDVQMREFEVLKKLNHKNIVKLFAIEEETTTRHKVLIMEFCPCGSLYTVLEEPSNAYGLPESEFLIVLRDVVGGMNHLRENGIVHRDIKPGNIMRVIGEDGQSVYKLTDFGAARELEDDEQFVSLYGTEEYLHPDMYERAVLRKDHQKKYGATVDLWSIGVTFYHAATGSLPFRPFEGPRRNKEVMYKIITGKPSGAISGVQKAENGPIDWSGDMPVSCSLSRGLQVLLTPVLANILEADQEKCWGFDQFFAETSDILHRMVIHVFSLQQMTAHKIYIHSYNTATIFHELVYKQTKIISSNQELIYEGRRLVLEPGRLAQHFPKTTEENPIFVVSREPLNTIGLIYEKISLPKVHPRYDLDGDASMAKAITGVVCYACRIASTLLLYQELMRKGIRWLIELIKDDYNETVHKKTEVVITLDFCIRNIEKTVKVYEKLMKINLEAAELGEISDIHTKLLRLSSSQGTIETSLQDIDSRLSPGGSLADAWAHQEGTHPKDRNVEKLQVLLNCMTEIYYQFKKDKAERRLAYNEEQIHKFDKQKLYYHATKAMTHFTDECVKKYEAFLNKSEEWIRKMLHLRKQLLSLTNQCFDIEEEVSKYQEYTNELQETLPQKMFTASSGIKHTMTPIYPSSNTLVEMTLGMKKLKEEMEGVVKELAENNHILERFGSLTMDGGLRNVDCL
The conditions noted are these: at 1 µM.

The target in experiment [6] is T3, Serine/threonine-protein kinase TBK1 (Homo sapiens). The conditions noted are these: at 10 µM.
Experiment [7] has as its target T4, TGF-beta receptor type-1 (Homo sapiens) (UniProt P36897).
T4 sequence (whole entry): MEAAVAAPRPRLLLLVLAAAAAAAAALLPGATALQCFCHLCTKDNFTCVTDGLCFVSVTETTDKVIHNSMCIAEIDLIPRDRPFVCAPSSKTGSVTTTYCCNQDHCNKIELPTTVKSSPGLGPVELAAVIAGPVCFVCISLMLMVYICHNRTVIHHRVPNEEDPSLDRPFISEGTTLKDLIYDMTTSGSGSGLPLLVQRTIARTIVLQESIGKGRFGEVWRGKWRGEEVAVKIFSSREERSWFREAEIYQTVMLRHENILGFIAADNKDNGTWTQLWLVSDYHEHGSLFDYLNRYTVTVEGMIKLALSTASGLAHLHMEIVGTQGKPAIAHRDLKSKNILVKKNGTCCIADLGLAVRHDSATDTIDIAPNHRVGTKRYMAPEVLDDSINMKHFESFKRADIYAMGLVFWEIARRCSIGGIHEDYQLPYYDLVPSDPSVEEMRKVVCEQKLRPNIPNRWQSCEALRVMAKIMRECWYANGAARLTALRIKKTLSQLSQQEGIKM
The conditions noted are these: at 1 µM.

For experiment [8], the target named is T4, TGF-beta receptor type-1 (Homo sapiens). The conditions noted are these: at 10 µM.
Experiment [9] addresses Insulin-like growth factor 1 receptor (Homo sapiens) (UniProt P08069). The conditions noted are these: at 1 µM.
For experiment [10] the target is unchanged. The conditions noted are these: at 10 µM.
Experiment [11] addresses T5, Inhibitor of nuclear factor kappa-B kinase subunit beta (Homo sapiens) (UniProt O14920).
T5 sequence (whole entry): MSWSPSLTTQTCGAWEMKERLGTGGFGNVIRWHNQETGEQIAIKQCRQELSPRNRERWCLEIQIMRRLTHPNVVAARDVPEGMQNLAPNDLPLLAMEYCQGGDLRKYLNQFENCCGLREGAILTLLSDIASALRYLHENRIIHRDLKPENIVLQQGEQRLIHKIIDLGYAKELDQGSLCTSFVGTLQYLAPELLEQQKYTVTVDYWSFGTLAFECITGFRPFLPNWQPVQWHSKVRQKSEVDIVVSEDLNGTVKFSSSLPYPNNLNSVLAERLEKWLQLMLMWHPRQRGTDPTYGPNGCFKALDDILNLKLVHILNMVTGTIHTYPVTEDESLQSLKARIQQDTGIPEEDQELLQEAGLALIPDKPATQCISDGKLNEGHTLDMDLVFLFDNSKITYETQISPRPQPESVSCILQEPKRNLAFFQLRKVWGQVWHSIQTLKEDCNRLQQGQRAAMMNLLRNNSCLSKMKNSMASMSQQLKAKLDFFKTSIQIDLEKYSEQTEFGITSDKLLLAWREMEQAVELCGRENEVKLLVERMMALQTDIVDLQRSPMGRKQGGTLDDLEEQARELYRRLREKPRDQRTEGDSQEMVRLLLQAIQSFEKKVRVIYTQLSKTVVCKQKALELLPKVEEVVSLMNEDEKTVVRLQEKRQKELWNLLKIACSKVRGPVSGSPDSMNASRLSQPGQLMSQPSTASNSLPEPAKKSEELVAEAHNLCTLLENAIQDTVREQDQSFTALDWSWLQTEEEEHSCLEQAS
The conditions noted are these: at 1 µM.

In experiment [12] the target is Insulin receptor (Homo sapiens) (UniProt P06213). The note with it: at 1 µM.
Chain of Insulin receptor (Homo sapiens) (P06213 28-758 limits assumed): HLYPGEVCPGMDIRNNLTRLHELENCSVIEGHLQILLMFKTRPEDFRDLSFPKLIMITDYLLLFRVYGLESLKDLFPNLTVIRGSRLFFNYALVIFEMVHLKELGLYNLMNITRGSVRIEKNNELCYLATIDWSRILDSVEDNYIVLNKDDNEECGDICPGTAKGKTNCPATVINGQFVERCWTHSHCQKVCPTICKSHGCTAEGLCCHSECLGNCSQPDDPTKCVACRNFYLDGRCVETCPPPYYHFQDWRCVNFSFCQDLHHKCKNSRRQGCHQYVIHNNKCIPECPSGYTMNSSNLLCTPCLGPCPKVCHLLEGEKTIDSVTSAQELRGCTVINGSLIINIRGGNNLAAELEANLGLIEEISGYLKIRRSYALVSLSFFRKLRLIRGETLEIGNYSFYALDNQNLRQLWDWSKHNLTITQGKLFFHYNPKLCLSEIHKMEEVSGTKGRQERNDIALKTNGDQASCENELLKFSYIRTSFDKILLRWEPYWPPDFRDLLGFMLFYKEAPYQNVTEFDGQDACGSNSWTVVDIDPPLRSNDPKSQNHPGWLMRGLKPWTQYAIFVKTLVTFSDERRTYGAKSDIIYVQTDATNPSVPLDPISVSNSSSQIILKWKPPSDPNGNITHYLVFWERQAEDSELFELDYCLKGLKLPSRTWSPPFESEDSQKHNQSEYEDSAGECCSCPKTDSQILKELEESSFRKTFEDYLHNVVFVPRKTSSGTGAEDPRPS
Chain of Insulin receptor (Homo sapiens) (P06213 763-1382 limits assumed): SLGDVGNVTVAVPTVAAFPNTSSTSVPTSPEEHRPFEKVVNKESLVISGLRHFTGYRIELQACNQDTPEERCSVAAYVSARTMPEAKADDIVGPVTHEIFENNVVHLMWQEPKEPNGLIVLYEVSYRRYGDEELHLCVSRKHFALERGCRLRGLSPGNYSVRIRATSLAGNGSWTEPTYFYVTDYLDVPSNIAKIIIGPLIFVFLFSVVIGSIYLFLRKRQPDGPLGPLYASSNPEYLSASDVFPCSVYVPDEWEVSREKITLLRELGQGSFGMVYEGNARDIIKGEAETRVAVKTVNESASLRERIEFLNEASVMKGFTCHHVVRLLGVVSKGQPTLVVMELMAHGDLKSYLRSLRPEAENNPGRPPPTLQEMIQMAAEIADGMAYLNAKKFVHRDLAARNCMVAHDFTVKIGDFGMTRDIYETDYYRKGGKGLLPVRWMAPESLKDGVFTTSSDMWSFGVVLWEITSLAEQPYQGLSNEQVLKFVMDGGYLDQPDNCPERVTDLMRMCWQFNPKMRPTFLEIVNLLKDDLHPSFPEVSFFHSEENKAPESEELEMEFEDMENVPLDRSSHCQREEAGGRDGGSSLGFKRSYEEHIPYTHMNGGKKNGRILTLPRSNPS
Experiment [13] has the same target. The conditions noted are these: at 10 µM.
For experiment [14] the target is unchanged. The note with it: at 1 µM. This is another data set of the same source.
For experiment [15] the target is unchanged. The conditions noted are these: at 10 µM. This is another data set of the same source.
In experiment [16] the target is Interleukin-1 receptor-associated kinase 1 (Homo sapiens) (UniProt P51617). The note with it: at 1 µM.
Chain of Interleukin-1 receptor-associated kinase 1 (Homo sapiens) (P51617 whole entry, looked up): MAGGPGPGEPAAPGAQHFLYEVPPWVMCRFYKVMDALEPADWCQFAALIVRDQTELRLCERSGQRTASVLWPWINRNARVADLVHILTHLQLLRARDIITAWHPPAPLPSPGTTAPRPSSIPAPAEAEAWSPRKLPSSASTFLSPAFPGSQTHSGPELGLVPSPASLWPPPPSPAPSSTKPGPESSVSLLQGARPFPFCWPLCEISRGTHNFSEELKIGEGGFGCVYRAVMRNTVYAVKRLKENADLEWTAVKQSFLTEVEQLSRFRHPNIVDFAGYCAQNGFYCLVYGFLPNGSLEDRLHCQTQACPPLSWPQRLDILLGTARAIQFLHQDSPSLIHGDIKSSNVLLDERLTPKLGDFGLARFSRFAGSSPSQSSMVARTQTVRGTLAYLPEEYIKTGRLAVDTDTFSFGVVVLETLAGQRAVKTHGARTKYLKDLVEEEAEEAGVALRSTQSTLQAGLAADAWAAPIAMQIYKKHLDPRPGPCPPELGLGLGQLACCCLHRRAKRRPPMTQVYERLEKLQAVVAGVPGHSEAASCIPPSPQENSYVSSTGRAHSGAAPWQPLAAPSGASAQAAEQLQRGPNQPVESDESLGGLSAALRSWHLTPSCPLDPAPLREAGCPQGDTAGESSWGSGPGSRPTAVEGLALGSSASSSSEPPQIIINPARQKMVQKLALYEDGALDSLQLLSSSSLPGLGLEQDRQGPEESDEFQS
The target is the same in experiment [17]. The conditions noted are these: at 10 µM.
In experiment [18] the target is T6, Inhibitor of nuclear factor kappa-B kinase subunit alpha (Homo sapiens) (UniProt O15111).
T6 sequence (whole entry): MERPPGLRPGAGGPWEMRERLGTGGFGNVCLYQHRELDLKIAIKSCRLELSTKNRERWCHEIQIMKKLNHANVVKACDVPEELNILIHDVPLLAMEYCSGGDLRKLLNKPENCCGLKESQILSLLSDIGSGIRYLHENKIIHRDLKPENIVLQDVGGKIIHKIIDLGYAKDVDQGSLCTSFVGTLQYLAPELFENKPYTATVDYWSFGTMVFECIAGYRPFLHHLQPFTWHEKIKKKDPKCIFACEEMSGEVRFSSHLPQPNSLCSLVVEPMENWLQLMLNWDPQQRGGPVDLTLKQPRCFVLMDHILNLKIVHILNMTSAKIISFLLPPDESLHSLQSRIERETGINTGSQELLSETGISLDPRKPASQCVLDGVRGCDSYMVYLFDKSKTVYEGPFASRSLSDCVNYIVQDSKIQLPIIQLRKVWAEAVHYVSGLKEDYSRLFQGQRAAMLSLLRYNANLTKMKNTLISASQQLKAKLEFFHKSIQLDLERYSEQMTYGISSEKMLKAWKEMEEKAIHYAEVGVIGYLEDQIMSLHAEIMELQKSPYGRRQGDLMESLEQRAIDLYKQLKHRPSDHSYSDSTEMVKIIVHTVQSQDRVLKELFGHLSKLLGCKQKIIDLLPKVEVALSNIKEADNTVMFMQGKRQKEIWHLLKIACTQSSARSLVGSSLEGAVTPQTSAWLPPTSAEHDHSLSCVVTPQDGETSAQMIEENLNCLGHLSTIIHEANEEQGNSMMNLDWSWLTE
The note with it: at 1 µM.

For experiment [19], the target named is T6, Inhibitor of nuclear factor kappa-B kinase subunit alpha (Homo sapiens). The conditions noted are these: at 10 µM.

SMILES strings stand for the structures.

Chain of Insulin-like growth factor 1 receptor (Homo sapiens) (P08069 31-736 limits assumed): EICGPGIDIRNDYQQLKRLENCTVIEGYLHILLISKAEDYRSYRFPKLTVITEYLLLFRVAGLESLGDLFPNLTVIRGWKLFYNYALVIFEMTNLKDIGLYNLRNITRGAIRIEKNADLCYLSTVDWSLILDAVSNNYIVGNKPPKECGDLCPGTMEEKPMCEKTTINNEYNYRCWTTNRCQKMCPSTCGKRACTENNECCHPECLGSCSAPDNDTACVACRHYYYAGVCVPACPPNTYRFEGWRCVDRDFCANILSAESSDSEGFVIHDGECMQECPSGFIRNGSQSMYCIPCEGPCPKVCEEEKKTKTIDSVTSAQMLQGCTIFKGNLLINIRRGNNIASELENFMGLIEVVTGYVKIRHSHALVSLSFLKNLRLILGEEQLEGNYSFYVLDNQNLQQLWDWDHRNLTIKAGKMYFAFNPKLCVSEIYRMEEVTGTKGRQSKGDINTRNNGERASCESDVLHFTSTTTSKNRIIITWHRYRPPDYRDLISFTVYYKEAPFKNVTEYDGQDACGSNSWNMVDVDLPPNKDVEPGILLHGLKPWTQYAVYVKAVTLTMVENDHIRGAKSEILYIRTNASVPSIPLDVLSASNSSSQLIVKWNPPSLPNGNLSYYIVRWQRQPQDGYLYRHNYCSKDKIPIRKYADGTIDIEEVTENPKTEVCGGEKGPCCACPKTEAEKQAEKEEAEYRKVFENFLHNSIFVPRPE
Chain of Insulin-like growth factor 1 receptor (Homo sapiens) (P08069 741-1367 limits assumed): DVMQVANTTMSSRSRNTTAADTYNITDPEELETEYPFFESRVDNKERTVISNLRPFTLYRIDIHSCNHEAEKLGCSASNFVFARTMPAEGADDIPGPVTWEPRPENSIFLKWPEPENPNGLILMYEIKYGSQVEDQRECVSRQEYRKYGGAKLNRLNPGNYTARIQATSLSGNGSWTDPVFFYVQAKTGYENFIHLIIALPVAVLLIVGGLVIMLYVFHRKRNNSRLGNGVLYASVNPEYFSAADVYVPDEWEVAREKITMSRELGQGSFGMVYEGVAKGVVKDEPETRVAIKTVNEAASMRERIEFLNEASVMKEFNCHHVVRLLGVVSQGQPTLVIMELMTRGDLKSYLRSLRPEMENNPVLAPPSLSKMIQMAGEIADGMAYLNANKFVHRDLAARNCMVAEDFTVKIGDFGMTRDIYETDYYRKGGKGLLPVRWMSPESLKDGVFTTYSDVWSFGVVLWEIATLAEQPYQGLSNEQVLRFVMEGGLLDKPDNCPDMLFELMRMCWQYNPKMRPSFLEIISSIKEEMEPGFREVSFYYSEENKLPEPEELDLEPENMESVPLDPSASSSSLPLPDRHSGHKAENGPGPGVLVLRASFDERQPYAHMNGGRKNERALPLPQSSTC

`CC(C)[C@H](CO)Nc1nc(Nc2cccc(Cl)c2)c2ncn(C(C)C)c2n1`: the residual activity in experiment [1] stood at 98%; in [2] it was 49%; in [3], 82%; in [4], 32%; in experiment [5], 90%; in [6] it was 66%. In addition, the residual activity in [7] was 95%; in [8], 93%; in [9] it was 48%; in experiment [10], 12%; in [11], 116%; in [12] it was 81%. For the same molecule, the residual activity turned out to be 33% in experiment [13]; 34% in [14]; 4% in experiment [15]; 81% in experiment [16]; 23% in experiment [17].

Turning to `O=C1NC(=O)c2c1c1c3ccccc3n3c1c1c2c2ccccc2n1C1CCC3O1`, the residual activity turned out to be 96% in experiment [3]; 94% in [4]; 54% in experiment [5]; 62% in experiment [6]; 93% in experiment [18]; 73% in experiment [19]. Further, the residual activity amounted to 94% in experiment [12], 79% in experiment [13], 100% in experiment [14] and 88% in [15].

A word on the residual activity: it is the signal under treatment as a percentage of the control signal.
